Experimental data published in PubChem BioAssay (EPA / NIEHS).
“And” between values parts separate entries of the source, which are not always exact repeats. Equal entries are not always repeated. Some compounds were tested as several samples or in several runs, with calls that do not always agree. The source made the active and inactive calls. How the source made its calls: active means hit-call score of the fitted dose curve at least 0.9, where 1 is the maximum; inactive means score below 0.9.

Key:
[1] = ATG_ISRE_CIS: Attagene CIS-FACTORIAL HepG2 Assay for human Interferon Regulatory Factor 1 (IRF1) binding to an Interferon-Stimulated Response Element (ISRE) (AID 2282948); details: HepG2 ISRE cis-reporter (Attagene), mRNA transcription readout; actives raise or lower the signal
Outline: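 Signal reflects induction or loss of ISRE-linked reporter mRNA in transiently transfected HepG2 cells after a 24 h treatment, detected by fluorescent RT-PCR fragments on capillary electrophoresis and normalised to DMSO.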

[2] = ATG_M_32_CIS: Attagene CIS-FACTORIAL HepG2 Assay for M32 Transcription Factor (Internal Marker) (AID 2282949); details: HepG2 Attagene cis-factorial M32 reporter, mRNA; actives raise or lower the signal;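 further: background control marker of the multiplexed CIS panel rather than a real target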
Outline: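 HepG2 transfectants (cis-regulated reporter transcription units) dosed 24 h. Reporter mRNA by RT-PCR plus CE, analysed as gain or loss relative to DMSO.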

[3] = ATG_M_06_CIS: Attagene CIS-FACTORIAL HepG2 Assay for M06 Transcription Factor (Internal Marker) (AID 2282950); details: HepG2 Attagene CIS-FACTORIAL M06 internal marker reporter; actives raise or lower the signal
Outline: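 One of many multiplexed endpoints: HepG2 reporter mRNA after 24 h dosing, detected by RT-PCR and capillary electrophoresis fluorescence; gain or loss of signal analysed against DMSO.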

[4] = molecular target: Hypoxia-inducible factor 1-alpha (Homo sapiens) (UniProt Q16665); assay: ATG_HIF1a_CIS: Attagene CIS-FACTORIAL HepG2 Assay for human Hypoxia Inducible Factor 1 (HIF1A) (AID 2282951); details: HepG2 Attagene cis-factorial HIF1a reporter transcription; actives raise or lower the signal
Outline: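 Activity is fitted in both directions relative to DMSO. Reporter transcripts are read by RT-PCR, fluorescent primer extension and capillary electrophoresis after 24 h chemical treatment. The cells are HepG2 carrying transiently transfected cis-element-driven reporter units responding to endogenous factors.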

[5] = molecular target: Hepatocyte nuclear factor 6 (Homo sapiens) (UniProt Q9UBC0); assay: ATG_HNF6_CIS: Attagene CIS-FACTORIAL HepG2 Assay for human Hepatocyte Nuclear Factor 6 (HNF6) (AID 2282952); details: HepG2 Attagene cis-factorial HNF6 reporter transcription; actives raise or lower the signal
Outline: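 Endogenous transcription factor activity in human HepG2 liver cells was captured through cis-regulated reporter constructs. After 24 h treatment, reporter mRNA was measured by RT-PCR with capillary electrophoresis, and activity was fitted in both directions relative to DMSO.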

[6] = molecular target: Heat shock factor protein 1 (Homo sapiens) (UniProt Q00613); assay: ATG_HSE_CIS: Attagene CIS-FACTORIAL HepG2 Assay for human Heat Shock Transcription Factor 1 (HSE) (AID 2282953); details: HepG2 HSE cis-reporter, Attagene RNA transcription; actives raise or lower the signal
Outline: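 Using HepG2 with transfected cis-driven reporter constructs, compound effects on endogenous factor activity are scored as reporter mRNA change at 24 h. Detection: RT-PCR, HpaI digestion, capillary electrophoresis; bidirectional fitting to DMSO.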

[7] = ATG_MRE_CIS: Attagene CIS-FACTORIAL HepG2 Assay for human Metal Responsive Element (MRE) (AID 2282954); details: HepG2 MRE cis-reporter transcription, Attagene multiplex; actives raise or lower the signal
Outline: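 Cells were transfected with cis-promoter reporter transcription units, then dosed for 24 h. RNA was reverse-transcribed, amplified, fluorescently labelled and resolved by capillary electrophoresis, and activity was fitted in both directions relative to DMSO.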

[8] = ATG_PBREM_CIS: Attagene CIS-FACTORIAL HepG2 Assay for human Phenobarbital-responsive Enhancer Module (PBREM) (AID 2282955); details: HepG2 PBREM cis-reporter, Attagene multiplexed transcription; actives raise or lower the signal
Outline: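 Endogenous transcription factor activity was read from reporter transcripts in transiently transfected human HepG2 liver cells after 24 h dosing. RT-PCR products were fluorescently labelled, HpaI-cut and sized by capillary electrophoresis; activity fitted bidirectionally against DMSO baseline.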

[9] = molecular target: Paired box protein Pax-6 (Homo sapiens) (UniProt P26367); assay: ATG_Pax6_CIS: Attagene CIS-FACTORIAL HepG2 Assay for human Paired Box 6 (PAX6) (AID 2282956); details: HepG2 CIS-FACTORIAL PAX6 reporter transcription, RNA readout; actives raise or lower the signal
Outline: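 Values derive from bidirectional curve fitting of reporter mRNA signal relative to DMSO. HepG2 cells bearing transfected cis-regulated MRTUs were exposed for 24 h; transcripts were read by RT-PCR and capillary electrophoresis.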

[10] = ATG_PXRE_CIS: Attagene CIS-FACTORIAL HepG2 Assay for human Pregnane X Receptor Element (PXRE) (AID 2282957); details: HepG2 Attagene CIS-FACTORIAL PXRE reporter, mRNA; actives raise or lower the signal
Outline: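 Endogenous transcription factor activity in HepG2 was gauged through induction of reporter mRNA driven by a cis-regulating promoter element, sampled 24 h post-treatment. Activity was fitted in both directions against DMSO negative control.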

[11] = ATG_RORE_CIS: Attagene CIS-FACTORIAL HepG2 Assay for human RAR-related Orphan Receptor Element (RORE) (AID 2282959); details: HepG2 Attagene cis-factorial RORE reporter, mRNA; actives raise or lower the signal
Outline: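 RORE reporter transcripts reflecting endogenous factor activity were read after 24 h compound exposure of transfected HepG2 cells, using reverse transcription, PCR, fluorescent labelling and capillary electrophoresis sizing. Gain or loss fitted against DMSO.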

[12] = ATG_Sox_CIS: Attagene CIS-FACTORIAL HepG2 Assay for human SRY-box transcription factor (SOX) (AID 2282960); details: HepG2 Attagene cis-factorial SOX reporter, mRNA; actives raise or lower the signal
Outline: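 Reporter transcripts, measured by RT-PCR and capillary electrophoresis of labelled fragments, report endogenous SOX transcription factor activity. Transiently transfected human HepG2 cells receive chemical for 24 h; changes in either direction are fitted relative to DMSO.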

[13] = molecular target: Transcription factor Sp1 (Homo sapiens) (UniProt P08047); assay: ATG_Sp1_CIS: Attagene CIS-FACTORIAL HepG2 Assay for human Specificity Protein 1 (Sp1) (AID 2282961); details: HepG2 Sp1 cis-reporter transcription, actives raise or lower the signal
Outline: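 Read-out is reporter transcript level, measured by RT-PCR and fluorescent capillary electrophoresis after 24 h chemical treatment. System: transiently transfected HepG2 cells reporting endogenous transcription factor activity; gain or loss fitted against DMSO baseline.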

[14] = ATG_SREBP_CIS: Attagene CIS-FACTORIAL HepG2 Assay for human Sterol Regulatory Element Binding (SREBP) (AID 2282962); details: HepG2 Attagene cis-factorial SREBP reporter, mRNA; actives raise or lower the signal
Outline: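 Values derive from bidirectional curve fitting with DMSO as baseline. The underlying measurement is reporter mRNA from cis-element-regulated units in transiently transfected HepG2, quantified by RT-PCR and capillary electrophoresis after 24 h exposure.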

[15] = molecular target: Signal transducer and activator of transcription 3 (Homo sapiens) (UniProt P40763); assay: ATG_STAT3_CIS: Attagene CIS-FACTORIAL HepG2 Assay for human Signal Transducer and Activator of Transcription 3 (STAT3) (AID 2282963); details: HepG2, Attagene cis-factorial STAT3 reporter transcription; actives raise or lower the signal
Outline: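 HepG2, MRTU-transfected, 24 h dosing. RNA → RT → PCR → FAM label → HpaI → CE. Bidirectional fit vs DMSO.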

[16] = ATG_TA_CIS: Attagene CIS-FACTORIAL HepG2 Assay for human TA Basal Promoter (AID 2282964); details: HepG2 Attagene CIS-factorial TA basal promoter reporter; actives raise or lower the signal
Outline: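 Transient MRTU transfection of HepG2 preceded 24 h compound exposure. Reporter mRNA levels were then read by RT-PCR with capillary electrophoresis, and this background-control endpoint was fitted bidirectionally to DMSO.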

[17] = ATG_TCF_b_cat_CIS: Attagene CIS-FACTORIAL HepG2 Assay for human T-Cell-Factor with beta-catenin (TCF/b-cat) (AID 2282965); details: HepG2 TCF/beta-catenin cis-reporter transcription, actives raise or lower the signal
Outline: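 Using capillary electrophoresis as the read-out, labelled reporter cDNA fragments from transiently transfected HepG2 were sized and quantified. Exposure lasted 24 hours; activity in either direction was referenced to DMSO.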

[18] = ATG_PPRE_CIS: Attagene CIS-FACTORIAL HepG2 Assay for human Peroxisome Proliferator-activated Response Element (PPRE) (AID 2282958); details: HepG2 PPRE cis-element reporter, Attagene transcription factor profiling; actives raise or lower the signal
Outline: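 Endogenous PPRE-driven transcription is measured in HepG2 cells carrying transfected multi-reporter constructs. Reporter transcripts are quantified by RT-PCR, HpaI digestion and capillary electrophoresis 24 h after dosing. DMSO baseline, bidirectional fit.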

Measured: AC50

Signal transducer and activator of transcription 3 (Homo sapiens), sequence (P40763 whole entry, looked up): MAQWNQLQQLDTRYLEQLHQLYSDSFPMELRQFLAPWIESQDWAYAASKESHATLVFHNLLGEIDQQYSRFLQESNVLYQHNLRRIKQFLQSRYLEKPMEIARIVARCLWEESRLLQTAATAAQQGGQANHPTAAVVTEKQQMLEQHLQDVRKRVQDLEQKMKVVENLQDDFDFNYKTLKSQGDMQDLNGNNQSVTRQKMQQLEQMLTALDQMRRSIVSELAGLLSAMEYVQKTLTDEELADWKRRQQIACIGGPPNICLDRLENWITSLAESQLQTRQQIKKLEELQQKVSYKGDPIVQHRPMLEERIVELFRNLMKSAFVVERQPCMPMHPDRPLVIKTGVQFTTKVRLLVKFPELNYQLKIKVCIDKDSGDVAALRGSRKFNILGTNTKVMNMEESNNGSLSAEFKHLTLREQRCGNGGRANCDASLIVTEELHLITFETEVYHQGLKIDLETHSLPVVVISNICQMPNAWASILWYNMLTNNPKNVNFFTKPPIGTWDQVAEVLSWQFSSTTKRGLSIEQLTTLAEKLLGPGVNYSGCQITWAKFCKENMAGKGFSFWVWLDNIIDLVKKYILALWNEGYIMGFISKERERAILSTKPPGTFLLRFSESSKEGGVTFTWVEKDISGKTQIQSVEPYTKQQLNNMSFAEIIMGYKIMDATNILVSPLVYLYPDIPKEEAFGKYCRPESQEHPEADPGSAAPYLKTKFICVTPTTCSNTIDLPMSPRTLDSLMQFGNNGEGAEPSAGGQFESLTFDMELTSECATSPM
Heat shock factor protein 1 (Homo sapiens), sequence (Q00613 whole entry, looked up): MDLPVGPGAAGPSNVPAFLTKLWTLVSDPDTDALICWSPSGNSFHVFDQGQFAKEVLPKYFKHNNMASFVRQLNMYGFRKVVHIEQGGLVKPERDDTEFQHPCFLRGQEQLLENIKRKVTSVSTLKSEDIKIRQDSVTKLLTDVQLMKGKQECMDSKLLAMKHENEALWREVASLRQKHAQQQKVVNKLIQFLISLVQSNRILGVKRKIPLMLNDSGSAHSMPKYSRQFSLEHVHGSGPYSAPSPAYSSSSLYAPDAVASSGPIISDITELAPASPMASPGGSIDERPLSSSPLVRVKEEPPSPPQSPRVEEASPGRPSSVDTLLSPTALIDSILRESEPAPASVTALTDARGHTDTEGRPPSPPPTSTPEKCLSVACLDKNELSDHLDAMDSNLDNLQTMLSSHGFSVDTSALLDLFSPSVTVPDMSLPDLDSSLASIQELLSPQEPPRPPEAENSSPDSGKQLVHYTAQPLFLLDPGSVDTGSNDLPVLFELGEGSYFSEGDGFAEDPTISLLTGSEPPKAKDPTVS
Paired box protein Pax-6 (Homo sapiens), sequence (P26367 whole entry, looked up): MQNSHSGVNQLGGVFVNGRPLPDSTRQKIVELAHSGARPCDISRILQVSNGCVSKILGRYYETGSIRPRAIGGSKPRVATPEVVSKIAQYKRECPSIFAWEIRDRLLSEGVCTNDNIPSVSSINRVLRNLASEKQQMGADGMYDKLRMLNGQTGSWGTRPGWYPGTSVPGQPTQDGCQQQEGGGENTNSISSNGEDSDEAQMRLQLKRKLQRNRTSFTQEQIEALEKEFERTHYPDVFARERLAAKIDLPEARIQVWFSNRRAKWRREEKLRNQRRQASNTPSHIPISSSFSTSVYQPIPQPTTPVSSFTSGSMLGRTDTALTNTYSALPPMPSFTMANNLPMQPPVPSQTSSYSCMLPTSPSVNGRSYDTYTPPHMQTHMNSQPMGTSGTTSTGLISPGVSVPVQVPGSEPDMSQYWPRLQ
Hepatocyte nuclear factor 6 (Homo sapiens), sequence (Q9UBC0 whole entry, looked up): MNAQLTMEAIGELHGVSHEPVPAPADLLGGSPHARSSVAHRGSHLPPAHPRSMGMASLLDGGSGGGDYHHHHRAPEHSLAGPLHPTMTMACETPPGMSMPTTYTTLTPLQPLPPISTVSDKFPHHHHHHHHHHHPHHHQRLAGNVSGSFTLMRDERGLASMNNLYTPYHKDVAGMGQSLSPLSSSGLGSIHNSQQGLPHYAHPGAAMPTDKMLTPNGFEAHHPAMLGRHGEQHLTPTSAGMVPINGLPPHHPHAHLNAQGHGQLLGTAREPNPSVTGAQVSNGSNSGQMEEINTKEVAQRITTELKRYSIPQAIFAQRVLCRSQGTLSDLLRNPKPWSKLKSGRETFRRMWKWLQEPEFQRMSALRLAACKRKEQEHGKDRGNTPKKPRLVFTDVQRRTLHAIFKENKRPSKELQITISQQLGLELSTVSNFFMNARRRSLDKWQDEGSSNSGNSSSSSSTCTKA
Hypoxia-inducible factor 1-alpha (Homo sapiens), sequence (Q16665 whole entry, looked up): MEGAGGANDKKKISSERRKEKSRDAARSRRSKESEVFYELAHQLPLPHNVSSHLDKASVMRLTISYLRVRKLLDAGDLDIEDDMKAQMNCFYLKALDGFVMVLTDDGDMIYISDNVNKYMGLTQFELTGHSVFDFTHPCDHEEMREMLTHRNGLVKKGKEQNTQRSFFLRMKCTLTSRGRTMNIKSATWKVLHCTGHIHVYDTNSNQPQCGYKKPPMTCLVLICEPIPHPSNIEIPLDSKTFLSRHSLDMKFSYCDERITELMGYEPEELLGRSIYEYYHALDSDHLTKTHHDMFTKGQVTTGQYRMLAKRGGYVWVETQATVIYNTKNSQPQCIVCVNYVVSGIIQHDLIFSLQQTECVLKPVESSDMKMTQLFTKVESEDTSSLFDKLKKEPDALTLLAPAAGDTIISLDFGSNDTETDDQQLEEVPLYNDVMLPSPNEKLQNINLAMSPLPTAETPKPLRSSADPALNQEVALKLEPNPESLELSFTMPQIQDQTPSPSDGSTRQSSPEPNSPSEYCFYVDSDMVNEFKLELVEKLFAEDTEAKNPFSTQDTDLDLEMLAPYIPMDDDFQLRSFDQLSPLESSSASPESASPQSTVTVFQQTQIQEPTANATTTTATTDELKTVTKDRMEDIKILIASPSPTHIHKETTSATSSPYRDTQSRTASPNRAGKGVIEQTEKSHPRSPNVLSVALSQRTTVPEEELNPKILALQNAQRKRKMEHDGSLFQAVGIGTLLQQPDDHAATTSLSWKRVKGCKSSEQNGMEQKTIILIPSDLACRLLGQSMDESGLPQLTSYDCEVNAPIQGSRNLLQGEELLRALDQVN
Transcription factor Sp1 (Homo sapiens), sequence (P08047 whole entry, looked up): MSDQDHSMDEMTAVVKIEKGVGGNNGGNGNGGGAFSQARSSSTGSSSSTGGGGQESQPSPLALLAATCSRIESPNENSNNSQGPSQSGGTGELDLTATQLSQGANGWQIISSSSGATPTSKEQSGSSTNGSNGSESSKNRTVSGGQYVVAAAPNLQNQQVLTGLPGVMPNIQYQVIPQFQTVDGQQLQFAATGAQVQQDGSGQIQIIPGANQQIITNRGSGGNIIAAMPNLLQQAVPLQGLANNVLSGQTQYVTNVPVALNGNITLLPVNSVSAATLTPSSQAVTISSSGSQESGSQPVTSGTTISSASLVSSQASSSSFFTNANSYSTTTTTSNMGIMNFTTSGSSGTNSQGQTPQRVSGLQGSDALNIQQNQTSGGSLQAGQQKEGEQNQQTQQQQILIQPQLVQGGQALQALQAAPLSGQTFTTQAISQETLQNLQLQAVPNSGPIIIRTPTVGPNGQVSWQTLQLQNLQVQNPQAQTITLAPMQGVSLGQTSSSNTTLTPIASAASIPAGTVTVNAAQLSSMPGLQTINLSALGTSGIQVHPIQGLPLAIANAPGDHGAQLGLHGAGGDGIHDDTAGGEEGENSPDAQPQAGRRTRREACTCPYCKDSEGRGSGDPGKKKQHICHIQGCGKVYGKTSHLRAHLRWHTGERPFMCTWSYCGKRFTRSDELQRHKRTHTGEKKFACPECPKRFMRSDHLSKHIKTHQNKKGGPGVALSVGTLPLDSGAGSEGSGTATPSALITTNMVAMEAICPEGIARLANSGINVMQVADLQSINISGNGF

CC1(C)Cc2cccc(O)c2O1
inactive: [1] | [2] | [3] | [4] | [5] | [6] | [7] | [8] | [9] | [11] | [12] | [13] | [14] | [15] | [16] | [17]
active: [10] 7.98 µM

Cc1ccccc1N
inactive: [1] | [2] | [3] | [4] | [5] | [6] | [7] | [8] | [9] | [10] | [11] | [12] | [13] | [14] | [15] | [16] | [17]

NC(=O)O
inactive: [1] | [3] | [4] | [5] | [6] | [7] | [8] | [9] | [10] | [12] | [13] | [14] | [15] | [16] | [17]

CCCCCCCCc1ccc(O)cc1
inactive: [1] | [3] | [4] | [5] | [6] | [7] | [8] | [9] | [10] | [18] | [11] | [12] | [13] | [14] | [15] | [16] | [17]

CC(=O)c1cc(C(C)(C)C)cc2c1CCC2(C)C
active: [6] 64.4 µM | [7] 70.4 µM | [9] 26.9 µM | [18] 29.4 µM | [13] 69.3 µM | [14] 54.4 µM
inactive: [1] | [2] | [3] | [4] | [5] | [8] | [11] | [12] | [15] | [16] | [17]

Cc1cc(Cl)ccc1O[C@H](C)C(=O)O
active: [18] 28.7 µM | [15] 100 µM
inactive: [1] | [2] | [3] | [4] | [5] | [6] | [7] | [8] | [9] | [10] | [11] | [12] | [13] | [14] | [16] | [17]

COc1cc2c(cc1OC)[C@@]13CCN4CC5=CCO[C@H]6CC(=O)N2[C@H]1[C@H]6[C@H]5C[C@H]43
active: [4] 30.3 µM | [10] 36.6 µM
inactive: [1] | [3] | [5] | [6] | [7] | [8] | [9] | [11] | [12] | [13] | [14] | [15] | [16] | [17]

C[C@]12CCC(=O)C[C@@H]1CC[C@@H]1[C@@H]2CC[C@]2(C)[C@@H](O)CC[C@@H]12
inactive: [1] | [3] | [5] | [6] | [7] | [9] | [11] | [12] | [13] | [14] | [15] | [16]
active: [7] 87 µM and 42.6 µM | [11] 42.3 µM | [14] 26 µM and 23 µM

COc1ccc(C=O)cc1OC
inactive: [1] | [2] | [3] | [4] | [5] | [6] | [7] | [8] | [9] | [11] | [12] | [13] | [14] | [15] | [16] | [17]

CCOC(=O)Nc1cccc(OC(=O)Nc2ccccc2)c1
inactive: [1] | [2] | [3] | [4] | [5] | [6] | [7] | [8] | [9] | [18] | [11] | [12] | [13] | [14] | [15] | [16] | [17]
active: [10] 100 µM

C=CC#N
inactive: [1] | [2] | [3] | [4] | [5] | [6] | [7] | [8] | [9] | [11] | [12] | [13] | [14] | [15] | [16]

COP(=S)(OC)Oc1c(Cl)cc(C)cc1Cl
inactive: [1] | [2] | [3] | [4] | [5] | [6] | [8] | [9] | [18] | [12] | [13] | [14] | [15] | [16] | [17]
active: [7] 27.1 µM | [10] 4.62 µM

Nc1cccc2ccccc12
active: [4] 165 µM | [14] 170 µM
inactive: [1] | [2] | [3] | [5] | [6] | [7] | [8] | [9] | [18] | [11] | [12] | [13] | [15] | [16]

ClCCBr
inactive: [1] | [3] | [4] | [5] | [7] | [8] | [9] | [10] | [18] | [11] | [12] | [13] | [14] | [15] | [16] | [17]

NNC(=S)NN
inactive: [1] | [3] | [4] | [5] | [6] | [7] | [9] | [10] | [18] | [11] | [12] | [13] | [14] | [15] | [16] | [17]
